Measurements as given in PubChem BioAssay (NCI).
The panel holds about 79,000 compounds, 15% with a hit somewhere; the sample as a whole holds those more often. Cut-off read from the data, not from the text of the source: active = growth inhibition above about 70%; inactive = the rest.

Legend:
[1] = NCI Yeast Anticancer Drug Screen. Data for the rad50 strain (AID 155);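 note: 0% = growth of vehicle-only cultures of the same strain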; conditions: S. cerevisiae rad50 strain growth inhibition; at 50.0 µM; hits give high values
Method in brief: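 Relative growth inhibition (compound vs vehicle) was measured in yeast with a defined repair-gene alteration.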

[2] = NCI Yeast Anticancer Drug Screen. Data for the mec2-1 strain (AID 157); conditions: S. cerevisiae mec2-1 strain, at 50.0 µM, hits give high values
Method in brief: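 mec2-1 yeast strain, carrying an alteration in DNA damage repair or cell cycle control, was exposed to compounds; growth inhibition was measured relative to vehicle-treated controls.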

[3] = NCI Yeast Anticancer Drug Screen. Data for the sgs1 mgt1 strain (AID 161);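 note: 0% = growth of cultures given vehicle only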; conditions: S. cerevisiae sgs1 mgt1 strain, at 50.0 µM, hits give high values
Method in brief: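 Percent growth inhibition was derived by comparing compound-exposed mutant yeast with vehicle-exposed cultures. The strain carries alterations in DNA damage repair.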

[4] = NCI Yeast Anticancer Drug Screen. Data for the cln2 rad14 strain (AID 165);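 note: 0% = growth equal to vehicle treated cultures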; conditions: S. cerevisiae cln2 rad14 strain, at 50.0 µM, hits give high values
Method in brief: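 Yeast carrying cln2 and rad14 alterations (cell cycle control and DNA damage repair) were exposed to compounds. Growth inhibition was measured against vehicle-treated controls.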

[5] = NCI Yeast Anticancer Drug Screen. Data for the bub3 strain (AID 167); conditions: S. cerevisiae bub3 mutant strain, at 50.0 µM, hits give high values
Method in brief: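 Screening used yeast with an engineered genetic alteration affecting cell cycle control. Compound-exposed cultures were compared with vehicle cultures, and reduced growth was taken as inhibition.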

[6] = NCI Yeast Anticancer Drug Screen. Data for the mlh1 rad18 strain (AID 175); conditions: S. cerevisiae mlh1 rad18 strain growth inhibition; at 50.0 µM; hits give high values
Method in brief: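 Growth inhibition of the yeast strain was measured after compound exposure and expressed relative to vehicle-treated controls. The strain carries defined defects in DNA damage repair.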

Measured: growth inhibition

Cc1cc(O)c(C(c2ccccn2)c2c(O)cc(C)[nH]c2=O)c(=O)[nH]1
inactive: [1] -4.85% | [2] 6.15% | [3] -7.9% | [4] -2.55% | [5] -0.25% | [6] 5%

NCC(=O)NC1(C(=O)NCC(=O)O)CCCC1
inactive: [1] -2.45% | [2] -2.2% | [3] -20.9% | [4] -13.9% | [5] 6.5% | [6] 1.3%

O=C(O)C(CS)(c1ccccc1)c1ccccc1
inactive: [1] 0.65% | [2] 8.25% | [3] 7.7% | [4] 5.95% | [5] -2.85% | [6] 11.4%

C(=N/OC(c1ccccc1)(c1ccccc1)c1ccccc1)/c1ccccc1
inactive: [1] 13.7% | [2] 24.2% | [3] 6.2% | [4] 7.8% | [5] 15.8% | [6] 6.45%

O=C(c1cccc(C(=O)N(c2ccccc2)C2CCCCC2)c1)N(c1ccccc1)C1CCCCC1
inactive: [1] -2.65% | [2] -6.35% | [3] -1.55% | [4] -6.65% | [5] -1.3% | [6] -27.9%

CC(C)=NOCCC#N
inactive: [1] 22.5% | [2] -0.05% | [3] -4.8% | [4] -16.6% | [5] 8.35% | [6] -14.3%

O=C1CSC(c2ccccc2Br)N1c1nncs1 (centres undefined)
inactive: [1] -5.05% | [2] -5.7% | [3] 1.95% | [4] 0.9% | [5] 13.6% | [6] 7.75%

COc1cc2c3c(c1)SC(C)C(=O)N3CCN2 (centres undefined)
inactive: [1] -7.85% | [2] -19.9% | [3] 2.55% | [4] 10.2% | [5] -3.5% | [6] 6.55%

N#CC(c1ccccc1)N(CCc1ccccc1)C(=O)Oc1ccccc1 (centres undefined)
inactive: [1] -14.6% | [2] -19.6% | [3] -8.3% | [4] -18.2% | [5] -40.3% | [6] -30.9%

CCCC1=NCCO1
inactive: [1] -10.9% | [2] -26.6% | [3] -6.65% | [4] 0.45% | [5] -6.95% | [6] -13.7%

O=C(C[n+]1cccc(Br)c1)c1ccc(F)cc1
inactive: [1] 16.1% | [2] 19.9% | [3] 9.6% | [4] 21.4% | [5] 3.35% | [6] 10.2%

Cc1csc(-n2nc(C)cc2C)n1
inactive: [1] -5.35% | [2] -23.1% | [3] -37.2% | [4] 6.75% | [5] -30.9% | [6] -6.05%

COc1c(Cl)cc(Cl)c(C)c1C(C)C(=O)O (centres undefined)
inactive: [1] 21.4% | [2] 5.85% | [3] 2.6% | [4] 16.3% | [5] 25.5% | [6] 10.9%

CC(C)(C)NC(=O)CCC(=O)O
inactive: [1] -8.65% | [2] -19.4% | [3] -16% | [4] -18.2% | [5] -2.3% | [6] -7.3%

CCn1c(=O)c(C#N)c2n(CC)c3ccccc3n2c1=O
inactive: [1] 39.5% | [2] 13.8% | [3] 19.4% | [4] 10.2% | [5] 20.9% | [6] 30%

COc1ccc(C2ON(c3ccccn3)CC=C2C)cc1 (centres undefined)
inactive: [1] 12.4% | [2] -9.25% | [3] 12.6% | [4] 12.2% | [5] -2.45% | [6] 6.55%

O=C(N/N=C/c1ccccc1Cl)c1ccccc1
inactive: [1] -19.4% | [2] -1.25% | [3] -5.3% | [4] -7.55% | [5] -4.05% | [6] -9.6%

O=C1C=C(c2ccccc2)C(O)(c2ccccc2)/C1=C/C=C/c1ccccc1 (centres undefined)
inactive: [1] -3.55% | [2] -14.1% | [3] 6.5% | [4] -12.2% | [5] -5.2% | [6] -8.35%

O=C1OC(=O)C2=C1C1C=CC2CC1
inactive: [1] 3.4% | [2] -7.05% | [3] 3% | [4] 0% | [5] -9.05% | [6] 13.4%

COc1cccc(CN2C(=O)NC(C)(C)C2O)c1 (centres undefined)
inactive: [1] -12.2% | [2] 28.4% | [3] 10.3% | [4] -5.75% | [5] 11.6% | [6] 10.2%

OCC1NCCCC1O (centres undefined)
inactive: [1] -17.5% | [2] -25.6% | [3] -22.9% | [4] -8.55% | [5] -18.1% | [6] -10%

COc1cc(OC)c(OCc2ccccc2)c(OC)c1
inactive: [1] 12.2% | [2] 0.25% | [3] -0.25% | [4] 2.45% | [5] -2.5% | [6] -17.2%

CCN(CC)CC(OC(C)=O)c1ccc2ccc3ccc(O)cc3c2c1 (centres undefined)
inactive: [1] 15.9% | [2] 7.85% | [3] -7.55% | [4] -5.55% | [5] -3.25% | [6] 19.1%

N#CC(=NCCO)C1=C(O)c2ccccc2C1=O
inactive: [1] 6.1% | [2] -10.7% | [3] -16.3% | [4] -30.6% | [5] -48% | [6] -12.3%

CCCOc1cncc(C)n1
inactive: [1] 8% | [2] 19.1% | [3] -3.75% | [4] -3.85% | [5] 13.6% | [6] 9.95%

CC(c1ccccc1)n1cnc2c(=S)nc[nH]c21 (centres undefined)
inactive: [1] 17.1% | [2] -20.9% | [3] -7.55% | [4] 3.35% | [5] -5.85% | [6] -9.95%

Nc1nc[n+](Cc2ccccc2)c2ncn(Cc3ccccc3)c12
inactive: [1] -5.6% | [2] -23.6% | [3] -11.2% | [4] -9.25% | [5] -14.7% | [6] 3.5%

Nc1cc(Cl)c(N)c(Cl)c1
inactive: [1] 1.8% | [2] -21.6% | [3] -9.65% | [4] 14.1% | [5] -19.4% | [6] -0.9%

N#CCCCCCCCCC(=O)O
inactive: [1] -14.6% | [2] -14.4% | [3] 6.9% | [4] -18.4% | [5] -39.5% | [6] -11.5%

CCOC(=O)Cc1ccccn1
inactive: [1] 5.8% | [2] -22.5% | [3] -37.7% | [4] -14.3% | [5] -14.9% | [6] -6%

Cc1[nH]c2ccc([N+](=O)[O-])cc2c1C
inactive: [1] 19.1% | [2] -5.15% | [3] 32.1% | [4] 26.4% | [5] 25.4% | [6] 38.4%

COc1ccc2c(=O)c(-c3ccc(OC)c(OC)c3)c(C)oc2c1
inactive: [1] -0.7% | [2] -1.5% | [3] 13.1% | [4] 7.5% | [5] -31.4% | [6] -4.85%

C=C(C)CNC(C)=O
inactive: [1] -7.75% | [2] 3% | [3] 0% | [4] 0% | [5] 3.4% | [6] 1.95%

CCC(C)c1ccc(CCO)cc1 (centres undefined)
inactive: [1] 27.2% | [2] 2.4% | [3] -10.2% | [4] 10% | [5] -6.65% | [6] 4.45%

N#CC(C#N)=C(N)/C(C#N)=C\c1ccnc2ccccc12
inactive: [1] -28.9% | [2] -1.75% | [3] -3% | [4] 15.1% | [5] 0.65% | [6] -18.2%

COC(=O)c1ccc(C)[n+](C2OC(COC(=O)c3ccccc3)C(OC(=O)c3ccccc3)C2OC(=O)c2ccccc2)c1 (centres undefined)
inactive: [1] 5.2% | [2] 3.45% | [3] 8% | [4] -25.6% | [5] -14.2% | [6] 29.1%

CSc1n[n+]2c(s1)SCCC2
inactive: [1] -19.8% | [2] -27.2% | [3] 0.05% | [4] 5.45% | [5] -8.7% | [6] 0.05%

C=C(C)c1ccccc1S(=O)(=O)c1ccccc1C(C)(C)O
inactive: [1] -23.4% | [2] 5.1% | [3] 6.25% | [4] 55.1% | [5] 36.5% | [6] 9.1%

Clc1ccccc1OCc1cnc[nH]1
inactive: [1] -4.05% | [2] -23.7% | [3] -14.9% | [4] 6.2% | [5] -9.85% | [6] -8.7%

CCN(CC)CCOC(NC(C)=O)(c1ccccc1)c1ccccc1
inactive: [1] 3.5% | [2] -9.55% | [3] 9.85% | [4] 1.55% | [6] 20%
